Sampled rows, rich in hits. Any-hit rate of the full collection: about 18%.
Gal4-VP16 FLuc: Gal4-VP16 reporter inhibition counter-screen. Drosophila S2 Gal4-VP16 UAS-luciferase, luminescence, 20 h. Potency, µM (highest dose often 53.6 µM), for the others: at the highest dose activity, negative = inhibition, actives largely listed as inhibitors. 310,000 tested, 3.5% active;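 also: Gal4-VP16 expression switched on by copper sulfate through the metallothionein promoter; potency is read from the fitted curve at half-maximal effect; nearly all actives have a fitted effect of over 50% in size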
IL-1B inflam inh: blocks inflammasome-driven IL-1 beta release; THP-1 LPS/ATP IL-1B secretion, AlphaLISA, 16 h; hits give low values; activity change, % at 57.5 µM; 360,000 tested, 4.7% active; AID 743279; in the data active = activity change below about -50%; inconclusive = mostly about -30% to -49%
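Secreted IL-1B measured by AlphaLISA bead assay after 16 h compound exposure of THP-1 cells; compounds (final up to 57.5 uM) added 1 h before LPS (250 ng/mL) and ATP (1.25 mM) stimulation; lower signal means less secretion.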
DT40 TDP1 no CPT: qHTS for Inhibitors of human tyrosyl-DNA phosphodiesterase 1 (TDP1): qHTS in cells in absence of CPT | 420,000 tested, 15% active | DT40 Tdp1-/- hTDP1 cells, no CPT, ATP luminescence, 48 h | Potency, µM (series often up to 46.2 µM), without a hit: at the highest dose activity change, negative = growth inhibition, hits mostly inhibitors; also: potency is read from the fitted curve at half-maximal effect; nearly all actives have a fitted effect of over 55% in size
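No-CPT arm: Tdp1-/-;hTDP1 DT40 cells (400/well) plus compounds, incubated ≥48 hr at 37 °C. Readout CellTiter-Glo luminescence.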
LDHA inh: blocks human lactate dehydrogenase A | 480,000 tested, 0.15% active | activity change, % (values are at about 110 or 230 µM) | P00338 | AID 1347041 | purified LDHA, NADH/diaphorase-resazurin fluorescence; hits give low values; in the data active = activity change below about -30%; inconclusive = mostly about -25% to -30%;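 also: plate controls were DMSO wells for no effect and wells without enzyme for full effect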
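Human LDH5 (2 nM) was incubated with 0.06 mM NADH and 0.2 mM pyruvate for 5 min at room temperature in Tris pH 7.4. Remaining NADH was coupled through diaphorase/resazurin, and resorufin fluorescence was read at 0 and 20 min.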
DT40 TDP1 CPT: growth inhibition of DT40 Tdp1-/-;hTDP1 cells with camptothecin (screen for TDP1 inhibitors). chicken DT40 Tdp1-/-;hTDP1 cells + 20 nM CPT, ATP luminescence, 48 h. Potency, µM (titrated, usually from 46.2 µM), inactives show at the highest dose activity change, negative = growth inhibition, most hits filed as inhibitors. 420,000 tested, 12% active; also: potency is read from the fitted curve at half-maximal effect; nearly all actives have a fitted effect of over 55% in size
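Cell growth measured by CellTiter-Glo luminescence after a minimum 48 h, 37 C compound exposure with 20 nM CPT in Tdp1-knockout DT40 cells stably expressing hTDP1, seeded 400/well; qHTS titration format.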
RORg inh: inhibitors of mouse ROR gamma transcriptional activity; P51450; Drosophila S2 Gal4-RORgamma UAS-luciferase reporter, 20 h; Potency, µM (series often up to 53.6 µM), for inactives: at the highest dose activity change, negative = inhibition, actives largely listed as inhibitors; 310,000 tested, 5.4% active; AID 2551; also: potency is read from the fitted curve at half-maximal effect; nearly all actives have a fitted effect of over 60% in size
Target sequence (P51450 whole entry, looked up, the tested form may be a part): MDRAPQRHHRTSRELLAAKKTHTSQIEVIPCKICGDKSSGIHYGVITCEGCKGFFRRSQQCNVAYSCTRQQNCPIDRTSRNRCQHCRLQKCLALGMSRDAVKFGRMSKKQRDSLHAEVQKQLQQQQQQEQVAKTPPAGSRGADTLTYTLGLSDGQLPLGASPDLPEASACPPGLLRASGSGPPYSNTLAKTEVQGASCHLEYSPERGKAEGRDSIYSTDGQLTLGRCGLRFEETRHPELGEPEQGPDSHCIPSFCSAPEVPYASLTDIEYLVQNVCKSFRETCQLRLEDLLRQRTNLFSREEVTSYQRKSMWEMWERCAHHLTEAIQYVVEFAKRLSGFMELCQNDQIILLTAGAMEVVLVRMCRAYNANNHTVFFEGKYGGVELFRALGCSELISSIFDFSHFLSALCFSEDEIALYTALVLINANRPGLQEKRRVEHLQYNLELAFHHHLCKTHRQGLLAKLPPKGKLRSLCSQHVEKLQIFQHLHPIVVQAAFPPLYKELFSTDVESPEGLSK
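Luciferase reporter read in Schneider cells carrying Gal4-RORγ (mouse) and UAS-Photinus luciferase; cells given compound 1 h before 700 uM copper sulfate induction, then incubated 20 h at ambient temperature.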
* = called active by the depositor; u = inconclusive; x = no result given. Unless noted, calls follow the shape of the dose curve; as a rule, active = well fitted curve in the direction sought with a large enough effect; inconclusive = small, poorly fitted or top-dose-only effect, or another doubt; inactive = no such curve, though single readings can be large; an effect the other way counts as inactive or inconclusive. Unless noted, % is scaled to controls: 0 for no effect and ±100 for the full control effect.

SMILES	Gal4-VP16 FLuc	IL-1B inflam inh	DT40 TDP1 no CPT	LDHA inh	DT40 TDP1 CPT	RORg inh
CCN(CCCNC(=O)C1CCC(=O)N1Cc1ccc(C)cc1)c1cccc(C)c1 (stereo unspecified)	-4%	-4	23µM*	4	13µM*	33%
CCSc1ncc(Cl)c(C(=O)N2CCN(c3ccccc3OC)CC2)n1	x	x	4.1µM*	0	3.3µM*	x
CC(C)CC(=O)N1CCN(Cc2ccncc2)CC1	x	x	x	3	x	x
Cc1ccc(NC(=O)C(C)OC(=O)c2ccc(NS(=O)(=O)c3ccc(F)c(F)c3)cc2)cc1 (stereo unspecified)	-3%	u	u	-9	u	u
O=c1c2c([nH]c3ccccc13)CCCCCC2	-14%	30	16µM*	-1	23µM*	26%
O=C(CSc1nc(-c2ccco2)cc(C(F)(F)F)n1)NC1CCCC1	-2%	-6	u	-5	21µM*	-23%
COc1ccc(OCc2cc(C(=O)NCC(C)(C)N3CCOCC3)no2)c(Cl)c1	-15%	1	21µM*	4	23µM*	-8%
Cc1ccccc1C(=O)N1CC=C(c2c[nH]c3ccccc23)CC1	x	x	x	1	x	x
CCOC(=O)C1(C)C=C(Nc2ccc(CC)cc2)C(=O)N1c1ccc(CC)cc1 (stereo unspecified)	x	x	x	9	x	x
Cc1cccc(C)c1NC(=S)N=Nc1c(O)n(C)c2ccc(S(=O)(=O)N3CCOCC3)cc12	4.5µM*	2	4.1µM*	9	2.6µM*	1.3µM*
C=CCCC(=O)Nc1ccc(Br)cn1	-19%	-14	18µM*	-10	u	6%
CCN(CC)CC(O)Cn1c2ccccc2c2ccccc21 (stereo unspecified)	-11%	u	u	-2	-4%	-23%
CC(O)CNc1nc2sc3c(c2c(=O)n1Cc1ccco1)CCCCC3 (stereo unspecified)	-3%	-21	u	-1	-24%	5%
N#CC(C(=O)NCc1ccccc1)=C1CCCCCC1	x	x	x	-21	x	x
O=C(/C=C/c1cccc([N+](=O)[O-])c1)OCCCC(=O)c1ccc(F)cc1	x	x	x	6	x	x
CCOc1ncnc2c1sc1nc(C)cc(C)c12	-4%	-18	-24%	-10	11%	3%
COc1ccc(/C=C/c2nc3ccccc3c(=O)n2-c2cccc(C(F)(F)F)c2)cc1	x	x	12µM*	-14	5.8µM*	x
CC1(C(=O)Nc2cccc3c2CCCC3)CCN1C(=O)CCC1CCCC1 (stereo unspecified)	x	15	u	2	21µM*	x
COC(=O)c1ccc(/C=C2\Oc3cc(OC(=O)C(C)(C)C)ccc3C2=O)cc1	x	x	x	-2	x	x
CCOC(=O)c1ccccc1NC(=O)c1cn(-c2ccc(C)c(C)c2)c(=O)c2ccccc12	-10%	u	u	-12	21µM*	u
CC(c1ccccc1)N(C)C(=O)CCCc1c[nH]c2ccccc12 (stereo unspecified)	x	x	x	12	x	x
CC(=O)N(C)c1ccc(N=Nc2ccc3ncccc3c2)cc1	x	u	15µM*	-2	u	x
C/C(Cn1nnc([N+](=O)[O-])n1)=N\NC(=O)c1ccc(C)cc1	u	41	15µM*	34	13µM*	u
CCN(CC)c1nc(-c2ccccc2Cl)c2cc(Br)ccc2n1	x	x	u	-2	-22%	x
CC(C)(C)c1csc(N/N=C/c2ccc(O)cc2)n1	1µM*	u	u	2	u	0.56µM*
SMILES	Gal4-VP16 FLuc	IL-1B inflam inh	DT40 TDP1 no CPT	LDHA inh	DT40 TDP1 CPT	RORg inh
COc1ccc(CS(=O)(=O)CC(C)(O)c2ccc(Cl)cc2)cc1 (stereo unspecified)	-3%	-14	1%	-2	-27%	-5%
C=CCN(c1ccc(F)cc1)S(=O)(=O)c1cc(C(=O)NC2CC2)ccc1Cl	x	8	21µM*	-4	21µM*	x
Cc1c(Cl)c(C(F)(F)F)nn1CC(=O)Nc1ccc(F)cc1F	x	x	x	1	x	x
CN(CCCNC(=O)c1ccccc1)CC(F)(F)F	x	x	x	10	x	x
CCc1ccc(-c2csc3[n+]2CCN3C(C)=O)cc1	0%	-9	26µM*	-2	u	-44%
Cc1ccc2nc(Cl)c3cc(C(=O)N4CCCCC4)sc3c2c1	x	x	-101%	-6	u	x
Cc1ncc(C(O)c2ccc(N(C)C)cc2)n1Cc1ccccc1 (stereo unspecified)	x	-2	23µM*	-9	u	x
CC(=O)COc1ccc2c(-c3ccccc3)cc(=O)oc2c1C	3%	-1	u	-3	0%	-3%
COc1ccc(/C=C/C(=O)NCc2ccccc2)cc1	x	x	x	9	x	x
Cc1onc(-c2ccccc2Cl)c1C(=O)N1CC(C)CC(C)C1 (stereo unspecified)	7%	4	10µM*	-4	15µM*	28%
CCOc1cccc2sc(N(CCN(C)C)C(=O)/C=C/c3cccs3)nc12	-27%	-103*	23µM*	0	7.3µM*	-35%
Cc1c(OCC(=O)C(C)(C)C)ccc2c3c(c(=O)oc12)CCCC3	-5%	-2	16µM*	-1	u	u
Cc1ccccc1/C=C/C(=O)c1cc2ccccc2o1	x	x	x	-1	x	x
OCC1(CCOc2ccccc2)CCN(Cc2ccc3cccc(F)c3n2)CC1	-7%	u	u	-1	-6%	-27%
C=CC[C@@H](CC(=O)OC(C)(C)C)C(=O)OC[C@@H]1CCCN1C(=O)[C@@H](CC=C)CC(=O)N[C@H](CO)Cc1ccccc1	x	-19	u	5	23µM*	x
CCOc1ccc(Oc2ccc(S(=O)(=O)N3CCOCC3)cc2NC(=O)C2=COCCO2)cc1	x	-3	23µM*	-12	u	x
Cc1ccc(SC(=O)COc2ccccc2C)cc1	2%	-30	u	0	13µM*	3%
CCc1ccc(Nc2n[n+](-c3ccccc3)c(-c3ccc(SC)cc3)s2)cc1	-1%	-16	6.5µM*	2	6.5µM*	8%
Cc1cc(C)n(-c2nc3ccccc3c(=O)n2OCC(=O)OCc2ccccc2)n1	2.5µM*	73	5.8µM*	0	5.8µM*	0.56µM*
CNC(=O)CCc1nc(-c2ccc(C(C)(C)C)cc2)no1	7.1µM*	0	13µM*	-2	u	0.32µM*

Source: PubChem BioAssay
